Where “and” joins values, the source holds several entries; their conditions need not be identical. Equal entries are not always repeated. About 83,000 compounds went through this panel and 20% of them were active in at least one assay; those are over-represented in the sample as a whole.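 Activity criterion: percent growth below 10, measured after cells in 96-well plates were exposed to a single compound concentration for 48 hours.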 Calls of active or inactive are those of the source.
Tests used:
Test in all cases: NCI-60 one-dose screen, 48 h (100 = growth as untreated, 0 = no growth, -100 = all killed)
Conditions in all cases: 10 µM unless noted
[1] = tested on: SK-MEL-2 melanoma
[2] = tested on: EKVX NSCLC
[3] = tested on: SN12C renal
[4] = tested on: UO-31 renal
[5] = tested on: TK-10 renal
[6] = tested on: ACHN renal
[7] = tested on: CAKI-1 renal
[8] = tested on: A498 renal
[9] = tested on: CCRF-CEM leukemia
[10] = tested on: MOLT-4 leukemia

Measured: growth

CCCCC1=C(Br)C(=O)c2nc(C)ccc2C1=O
inactive: [1] 109% | [2] 92.7% | [3] 91.6% | [4] 70.8% | [5] 115% | [6] 57.1% | [7] 85.9% | [8] 93.8% | [9] 30.9% | [10] 21.3%

CCN(c1cc(-c2ccc(CN3CCC(/C=C/S(=O)(=O)c4ccccc4)CC3)cc2)cc(C(=O)NCc2c(C)cc(C)[nH]c2=O)c1C)C1CCOCC1
inactive: [1] 92.5% | [2] 87.4% | [3] 63.6% | [4] 44.7% | [5] 121% | [6] 80% | [7] 51.4% | [8] 51.1% | [9] 38.2% | [10] 26.8%

OB(O)c1ccsc1-c1nc2ccc3[nH]ncc3c2c2c1CCCC2
inactive: [1] 55.9% | [2] 34.7% | [3] 56.4% | [4] 38.3% | [5] 48.7% | [6] 23.3% | [7] 13.7% | [9] 56.2% | [10] 58.5%
active: [8] -2.71%

COc1ccc(C(=O)c2ccc(OC)c(OC)c2OC)cc1
active: [8] 4.87% and -9.47%
inactive: [1] 17.6% and 57.5% | [2] 48.1% and 39% | [3] 56.1% and 43.4% | [4] 41.8% and 24.1% | [5] 34.4% and 54.2% | [6] 42.5% and 53.8% | [7] 14.4% and 21% | [9] 37.3% | [10] 41.5% and 36.8%

COc1ccc(S(=O)(=O)Nc2cc(Sc3cccc4cccnc34)c(O)c3ccccc23)cc1
inactive: [2] 36.7% | [3] 17.2% | [4] 27.4% | [5] 23.4% | [7] 20% | [8] 65.2% | [9] 13.4%
active: [1] 5.09% | [6] 7.43% | [10] -4.51%

Cc1nn(-c2nc(-c3cc4ccccc4oc3=O)cs2)c(C)c1N=Nc1ccccc1
inactive: [1] 113% | [2] 99.8% | [3] 103% | [4] 79.3% | [5] 112% | [6] 108% | [7] 89.2% | [8] 100% | [9] 105% | [10] 100%

Nc1nc(Cl)nc2c1ncn2C1OC(CO)C(O)C1O (stereo not given)
active: [9] 0.283% and -17% | [10] 2.75% and 3.08%
inactive: [1] 82.9% | [2] 102% and 110% | [3] 30.2% and 28.3% | [4] 25.1% and 13% | [5] 82.4% and 87.6% | [6] 65.9% and 61.9% | [7] 25.9% and 41% | [8] 96.6%

C=C1CCC2C3(C)COC(c4ccc(NC(C)=O)cc4)OC3CCC2(C)C1C/C=C1/C(=O)OCC1O (stereo not given)
inactive: [1] 84.4% | [2] 39.6% | [3] 91.6% | [4] 68.3% | [5] 75.3% | [6] 65.8% | [7] 87.7% | [8] 57% | [9] 27.3% | [10] 26.7%

Cc1nnc(NS(=O)(=O)c2ccc(N=Nc3ccc(N)nc3N)cc2)s1
inactive: [1] 104% and 116% | [2] 104% and 105% | [3] 92.3% and 105% | [4] 76.1% and 80.1% | [5] 112% and 111% | [6] 103% and 110% | [7] 98% and 96% | [8] 99.7% and 123% | [9] 100% and 105% | [10] 102% and 96.3%

Cc1nc2sc(C(=O)Nc3cccc4ccccc34)c(N)c2cc1C(=O)/C=C/c1ccccc1
active: [3] -44.3% | [4] -82.6% | [5] 4.36% | [6] 5.45% | [7] -60.6% | [8] -5.08% | [9] 5.51%
inactive: [1] 27% | [2] 41.1% | [10] 18.4%

O=C(Nc1ccc(F)cc1)c1cc2cc(Nc3nc(-c4ccccc4)nc4ccccc34)ccc2oc1=O
inactive: [1] 104% | [2] 108% | [3] 104% | [4] 83.4% | [5] 97.3% | [6] 105% | [7] 101% | [8] 102% | [9] 106% | [10] 92.9%

O=C(CCl)N(O)c1ccc(/C=C/c2ccccc2)cc1
7.08% (active) and 12.4% (inactive): [10]
-4.68% (active) and 10.3% (inactive): [9]
inactive: [1] 88.1% and 77.7% | [2] 81.7% | [3] 63.3% and 48.8% | [4] 66.4% and 65.2% | [5] 89.7% and 81.1% | [6] 97.8% and 87.6% | [7] 95.3% and 91.1% | [8] 69.2% and 87.1%

O=C(NNc1ccccc1)C1CCCN1 (stereo not given)
inactive: [1] 87.5% | [2] 69.4% | [3] 85.4% | [4] 33% | [5] 84.6% | [6] 20% | [7] 13.5% | [8] 103% | [9] 46.7% | [10] 44.3%

CN1CCN(Cc2ccc(NC(=O)c3cccc(C#Cc4c(N)ncc5ccc(F)cc45)c3)cc2C(F)(F)F)CC1
active: [1] -49.9% | [2] -19.6% | [3] 5.02% | [4] -69.5% | [5] -70.9% | [6] -93.5% | [7] -98.5% | [8] -78.9% | [9] -23.1% | [10] -61.4%

COc1ccc(Cn2cc(C(=O)Nc3cccnc3Nc3ccccc3)nn2)cc1
inactive: [1] 107% | [2] 92.8% | [3] 86.5% | [4] 70.9% | [5] 95.1% | [6] 105% | [7] 88.4% | [8] 117% | [9] 108% | [10] 93.5%

Cc1ccc(-c2nc3nc(-c4ccccc4)nc(N4CCN(S(=O)(=O)c5ccccc5)CC4)c3o2)cc1
inactive: [1] 76.9% | [2] 96.1% | [3] 94.3% | [4] 99.2% | [5] 79.1% | [6] 72% | [7] 84% | [8] 99.3% | [9] 108% | [10] 102%

Cc1ccc(Cc2cnc(NC(=O)c3cc(C)oc3C)s2)cc1
inactive: [1] 85.6% | [2] 57.4% | [3] 86.9% | [4] 61.2% | [5] 63.6% | [6] 70.4% | [7] 38.4% | [8] 84.4% | [9] 70.8% | [10] 60.2%

CN(C)C1CCN(C(=O)c2ccc(NC(=O)Nc3ccc(-c4nc(N5CCOCC5)c5cccn5n4)cc3)cc2)CC1
active: [1] -7.66% | [2] -15% | [3] 4.15% | [4] 8.27% | [5] -20.9% | [6] 2.19% | [8] -54.9% | [10] 0.188%
inactive: [7] 69.6% | [9] 10.5%

COc1ccc(CN2CCc3c(Cl)nc(N)nc3C2=O)c(OC)c1
inactive: [3] 17.2% [100 µM] | [4] 27.9% [100 µM] | [5] 22.2% [100 µM] | [6] 32.3% [100 µM] | [7] 23.4% [100 µM] | [8] 35.7% [100 µM] | [10] 13% [100 µM]
active: [1] -30.2% [100 µM] | [2] 5.84% [100 µM] | [9] 3.61% [100 µM]

N=c1c2c(-c3ccccc3)c(-c3ccccc3)oc2ncn1NC(=O)c1cccnc1
inactive: [1] 111% | [2] 96.1% | [3] 102% | [4] 75.9% | [5] 112% | [6] 109% | [7] 93.8% | [8] 73.6% | [9] 84% | [10] 89.9%

CCOC(=O)C(=Cc1ccc(C#N)cc1)C(=O)OCC
inactive: [1] 42.9% | [2] 77.2% | [3] 45.9% | [7] 48.6% | [8] 82.3% | [10] 10.6%
active: [4] -33.9% | [5] -1.52% | [6] -64.7% | [9] 2.95%

COc1ccc2c(O)c(/C=C3\N=Nc4nc(C)ccc43)oc2c1CC1CCNCC1
inactive: [1] 95.5% | [2] 63.4% | [3] 60.3% | [4] 70.6% | [5] 79.1% | [6] 69.2% | [7] 83.1% | [8] 44.7% | [9] 63.3% | [10] 48.1%

Fc1ccc(NC(c2ccc(F)cc2)C2CCN(CCCCc3ccccc3)CC2)cc1 (stereo not given)
active: [9] 8.3% | [10] 4.36%
inactive: [1] 69.6% | [2] 52.9% | [3] 29% | [4] 38.8% | [5] 49% | [6] 53.8% | [7] 49.1% | [8] 17.2%

COc1ccc2c(c1)CCNC21C(=O)Nc2c(Br)cc(Br)cc21 (stereo not given)
inactive: [1] 106% | [2] 78.7% | [3] 92.5% | [4] 62.1% | [5] 106% | [6] 93.7% | [7] 82.8% | [8] 67% | [9] 113% | [10] 95.9%

— PubChem BioAssay (NCI)
